Test results from PubChem BioAssay AID720553 (National Center for Advancing Translational Sciences (NCATS), 2013).
In all, about 340,000 compounds went through this assay and about 3,300 (0.97%) were called active. Many of the other results were omitted from the sample, so actives are more common in it than they were. Unmarked numbers belong to inactive results.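 How the source made its calls: active means maximum activity change below -70%; inconclusive means maximum activity change from -70% to -50%; inactive means maximum activity change above -50%.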

What follows are compounds tested on Potassium voltage-gated channel subfamily H member 2, brain isoform KCNH2 3.1 (human) (assay: qHTS for Inhibitors of KCHN2 3.1: Mutant qHTS). Conditions: U2OS KCNH2 3.1, thallium flux FluxOr; stronger effect = lower value.
How it was run: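 Steps: virus added to U2OS suspension (4 h, RT, dark); medium with 10% FBS added, cells plated, 37 C overnight; FluxOr/Red40 loading buffer 45 min RT; stimulation buffer, 2 min kinetic read; rate constant normalized.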
On the % scale 0 is the no-effect control and ±100 the full control effect.

| SMILES | activity change |
| --- | --- |
| COc1ccc(NC(=O)CN(C)C(=O)c2cccc(S(=O)(=O)N3CCN(c4ccccc4)CC3)c2)cc1 | -101% (active) |
| CCOc1ccc(NS(=O)(=O)c2ccc(C(=O)NCC3CCCO3)cc2)cc1 (stereo unspecified) | 3.29% |
| COc1ccc([C@H]2CC(=O)C=C(c3ccc(CO)cc3)C2)cc1 | 22.6% |
| O=C(Nc1cccc2ccccc12)NC1CC1 | -0.285% |
| N#CC1(Nc2ccc3c4c(cccc24)CC3)CCCCC1 | 0.638% |
| CCn1ccnc1CN(C)Cc1nc(-c2ccc3c(c2)OCO3)no1 | -1.19% |
| COc1ccccc1C(=O)NCc1nnc(SC(C)C(=O)Nc2nccs2)n1C (stereo unspecified) | -5.02% |
| C[C@H]1Cn2cnc(C(=O)N[C@@H](Cc3c[nH]c4ccccc34)C(=O)OC(C)(C)C)c2C(=O)N1 | -11.5% |
| O=C(CCc1ccccc1)Nc1ccnn1C1CCN(Cc2ccc(OCCO)cc2)CC1 | -97.2% (active) |
| O=C(Nc1ccc(C(=O)O)cc1)/C(=C/c1ccc([N+](=O)[O-])cc1)NC(=O)c1ccccc1 | 0.484% |
| CSCCC(NC(=O)COc1ccccc1)C(=O)OCCOc1ccc(Br)cc1 (stereo unspecified) | -21.4% |
| CCOc1ccc(CN2CCN(CCCc3ccccc3)C(CCO)C2)cc1 (stereo unspecified) | -77.7% (active) |
| O=S1(=O)CCN(Cc2ccccc2)CC1 | -7.16% |
| COc1ccc(C(C)(C)C)cc1NC(=O)CN(C)C1=NS(=O)(=O)c2ccccc21 | -5.7% |
| CCN(CC)C(=O)C1=C(C)N(Cc2ccccc2)C(=O)C(CC(=O)NC(c2ccccc2)c2ccccc2)C1 (stereo unspecified) | 0.781% |
| CC1CN(C(=O)CCC(=O)NCCCN2CCC(Cc3ccccc3)CC2)c2cc(Cl)ccc2O1 (stereo unspecified) | -84.9% (active) |
| O=C(COC(=O)c1ccc(S(=O)(=O)N2CCCCCC2)cc1)Nc1ccccc1C(F)(F)F | -2.65% |
| CC(C)C1CCN(C(=O)C2CCC(=O)N(C3CCCCCC3)C2)CC1 (stereo unspecified) | -5.43% |
| COC(=O)c1ccccc1N=NNc1ccc([N+](=O)[O-])cc1 | 5.4% |
| O[C@H]1CN(Cc2cccs2)[C@@H](c2ccc(Cl)cc2)C[C@@H]1n1cc(C2CC2)nn1 | 1.17% |
| Cc1cc(OCC(=O)Nc2nccs2)c2c(C)c(C)c(=O)oc2c1 | -8.76% |

| SMILES | activity change |
| --- | --- |
| O=C(Nc1nncs1)c1ccccc1NS(=O)(=O)c1cccs1 | -71.4% (active) |
| CCOC(=O)c1c(S(=O)(=O)Nc2ccc(CN3CCC(C)CC3)cc2)c(C)n(C)c1C | -4.58% |
| O=C(COc1ccc([N+](=O)[O-])cc1Cl)Nc1ccc2[nH]c(=O)[nH]c2c1 | -113% (active) |
| COC(=O)[C@H](Cc1ccccc1)NC(=O)N1CC(C)OC(C)C1 (stereo partly specified) | -5.69% |
| CCN(CC)CCNC(=O)c1ccc(NC(=O)c2cc(-c3ccncc3)nc3ccccc23)cc1 | 4.76% |
| CCOc1cc(/C=N/NC(=O)c2c(C)nc3ccc(Cl)cn23)ccc1O | 6.54% |
| COc1ccc(CN2C(=O)C(CC(=O)NCCCCc3ccccc3)CC(C(=O)N3CCOCC3)=C2C)cc1 (stereo unspecified) | -14.3% |
| COc1ccc([C@H]2C[C@@H](n3cc(COC(=O)c4ccccc4)nn3)[C@H](O)CN2C(=O)c2cccs2)cc1 | 5.99% |
| O=S(=O)(NC1CCCC1)c1ccc(-n2cnnn2)cc1 | 5.4% |
| Cc1cc2oc(=O)cc(CN3CCN(S(=O)(=O)c4cccs4)CC3)c2cc1C(C)C | -5.54% |
| COCOCCn1cc(CN2CCS(=O)(=O)N(Cc3ccc(-c4cccc(N(C)C)c4)cc3)C(CC(C)C)C2=O)nn1 (stereo unspecified) | -1.27% |
| Cc1cccn2c(CNCC(C)Oc3cccnc3)c(C(=O)N3CCOCC3)nc12 (stereo unspecified) | 1.22% |
| COc1cccc(NC(=O)CN(C)C(=O)c2cc(Cl)nc3ccccc23)c1 | 14.5% |
| NC1=CC(=O)C(=O)c2cccnc21 | -3.65% |
| Nc1nnc(SCC(=O)NC2CCCc3ccccc32)s1 (stereo unspecified) | -15.6% |
| Cc1ccccc1NC(=O)Cc1nc(COC(=O)CNC(=O)c2ccc(Cl)cc2Cl)cs1 | -9.74% |
| C[C@H]1CN([C@@H](C)CO)C(=O)CCCn2cc(nn2)CO[C@@H]1CN(C)S(=O)(=O)c1ccccc1C#N | -13.5% |
| COC(=O)C(Cc1c[nH]c2ccccc12)NC(=O)CCNC(=O)c1ccco1 (stereo unspecified) | 3.09% |
| COC(=O)c1ccc(/C=N/NC(=O)C(=O)N2CCCCCC2)cc1 | 2.79% |
| C[C@H](CO)N1C[C@H](C)[C@H](CN(C)C(=O)Nc2ccc3c(c2)OCO3)Oc2ncc(Br)cc2C1=O | 12.1% |
| CCOC(=O)C1CCN(C(=O)c2ccc3c(=O)n4nc(Nc5ccccc5CC)sc4nc3c2)CC1 | -6.19% |

| SMILES | activity change |
| --- | --- |
| C=CCNC(=O)COC(=O)c1ccccc1C(=O)N(C)C1CCCCC1 | -110% (active) |
| O=C(N/N=C/c1ccc2c(c1)OCO2)C(=O)N1CCCC1 | -5.78% |
| O[C@H]1C[C@H](c2ccc(Cl)cc2)N(Cc2cccs2)C[C@@H]1n1cc(C2CC2)nn1 | 8.43% |
| CSc1ncnc2c1ncn2CCCNCC(C)c1ccccc1 (stereo unspecified) | 6.46% |
| COc1ccc(CN2CN(C(C)C)CSC2=S)cc1 | -82.5% (active) |
| Cc1cc(Cl)ccc1C(=O)C1CCCN(C(=O)c2ccc3c(c2)OCO3)C1 (stereo unspecified) | 1.67% |
| COc1cccc(-n2c(SCC(=O)NC3CCCCC3)nc3n[nH]c(C)c3c2=N)c1 | 13.7% |
| CCN(CC)C(=O)C1=C(C)N(Cc2ccc(OC)cc2)C(=O)C(CC(=O)NCc2ccco2)C1 (stereo unspecified) | 22.6% |
| CC(=O)Nc1ccc(C=CC(=O)c2ccc([N+](=O)[O-])cc2)cc1 | -4.78% |
| Cc1ccc(S(=O)(=O)N(C)C)cc1NC(=O)/C=C/c1cccs1 | -14.2% |
| COc1ccc(SC[C@H](Cc2ccccc2)N2CCN(CCc3ccccc3)CCC2=O)cc1 | -105% (active) |
| COc1ccccc1C(=O)Nc1ccnn1C1CCN(Cc2cnn(C)c2)CC1 | -32.4% |
| Cc1cc(S(=O)(=O)NC2CCCC2)ccc1-n1cnnn1 | -70.6% (active) |
| O=C1[C@H]2[C@@H](c3ccc(F)cc3)N3C(=O)N(c4ccc(C(F)(F)F)cc4)C(=O)[C@@]3(Cc3ccccc3)[C@H]2C(=O)N1C1CCCCC1 | -14.9% |
| C[C@@H]1CN([C@@H](C)CO)C(=O)CCCn2nncc2CO[C@@H]1CN(C)S(=O)(=O)c1ccc(-c2ccccc2)cc1 | 8.36% |
| CN(C)/C=C(/C(=O)c1ccccc1)S(=O)(=O)c1ccc(Cl)cc1 | 7.64% |
| CSc1ncc(C(=O)NCCCc2ccccc2)c(C)n1 | 17.9% |
| C[C@H]1NS(=O)(=O)c2cc(Cl)ccc2O[C@@H]1c1ccccc1 | -5.74% |
| O=C(COC(=O)CCc1c[nH]c2ccccc12)Nc1cccc(Cl)c1 | -6.53% |
| Cc1ccc(/C=C/C(=O)Nc2cc(S(=O)(=O)N3CCCCCC3)ccc2OCC(F)(F)F)o1 | -83.4% (active) |
| Cc1ccc(-c2ccc(CN3C(C(C)C)C(=O)N(Cc4cn(CCC5OCCO5)nn4)CCS3(=O)=O)cc2)cc1 (stereo unspecified) | 0.464% |

| SMILES | activity change |
| --- | --- |
| COCC(=O)N(C)C[C@H]1Oc2cc(Br)ccc2S(=O)(=O)N([C@H](C)CO)C[C@H]1C | -6.83% |
| CC[C@]1(C(=O)OC)[C@H]2C(=O)N(Cc3ccccc3)C(=O)[C@H]2[C@H]2CN=C(SCc3ccc(C#N)cc3)N21 | 4.34% |
| CN(CC#CCC(c1ccccc1)c1ccccc1)C(C)(C)C | -77% (active) |
| C[C@H](NC(=O)c1nc[nH]c1C(=O)NCC(=O)OC(C)(C)C)c1ccccc1 | -20.8% |
| Cc1cc(C)c2nc(N(CCN(C)C)C(=O)/C=C/c3cccs3)sc2c1 | -103% (active) |
| COc1cccc(CNC(=O)CCC2CCCN(Cc3ccc(OC(F)F)cc3)C2)c1 (stereo unspecified) | -93.7% (active) |
| C[C@@H]1CN([C@@H](C)CO)C(=O)CCCn2cc(nn2)CO[C@H]1CN(C)S(=O)(=O)c1ccc(-n2cccn2)cc1 | 7.17% |
| COc1ccc(C2=NS(=O)(=O)N(C)C(C(=O)N(C)Cc3ccccc3)=C2)cc1 | 7.33% |
| Cn1c(SCC(=O)Nc2cccc(NC(=O)c3cccs3)c2)nnc1-c1ccncc1 | -4.66% |
| Cc1ccc([C@H]2N[C@]3(CCCN(Cc4ccccc4)C3=O)[C@H]3C(=O)N(Cc4ccccc4)C(=O)[C@@H]23)cc1 | 4.9% |
| CCCS(=O)(=O)N1CCC(CCOc2ccccc2)(C(=O)OCC)CC1 | -4.06% |
| CNC(=O)C[C@H]1C(=O)N(c2ccc(OC)cc2)C[C@@H]1Cc1ccccc1 | 6.56% |
| CCc1cc(C(=O)c2ccc(OC)cc2)c(NC(=O)CN2CCN(C)CC2)s1 | -103% (active) |
| N#Cc1c(NC(=O)CSc2nc3ccccc3c(=O)n2Cc2ccco2)sc2c1CCCC2 | -19.1% |
| O=C(Nc1ccncc1)c1c(F)cccc1F | -70.9% (active) |
| C[C@H](NC(=O)c1nc[nH]c1C(=O)NCC(=O)OC(C)(C)C)C(=O)OCc1ccccc1 | -109% (active) |
| O=C(CCc1ccc(O)cc1)NN=Cc1cc(Br)ccc1O | 1.97% |
| O=C(NCc1nnnn1-c1ccc(Cl)cc1)c1ccc2c(c1)OCO2 | -10.1% |
